# Source: PubChem (The Scripps Research Institute Molecular Screening Center)
# Shown is part of a subset that was picked to be rich in hits.
# TTR transcr act – TTR transcription activation, primary screen. SH-SY5Y TTR promoter Gaussia luciferase, luminescence; 100% = recombinant luciferase protein wells. activation, % at 16.7 µM. hit rate 1.3% among 92,000;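 active = activation above the mean of all tested compounds plus 3 SD, cut at about 9.5% in these data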;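 note: cells exposed to compounds for one day before reading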
# HuH7 TTR inh – HuH7 TTR transcription inhibition, counter-screen | HuH7 TTR promoter-Gaussia luciferase reporter, luminescence | inhibition, % at 16.7 µM | shares compounds with TTR transcr act | hit rate 4% among 1,100 | AID 1117279;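 active = average inhibition above the solvent-only control wells' mean plus 3 SD, cut at about 15% in these data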;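 note: inhibitors lower well luminescence so higher value means more inhibition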
# TTR act confirm – confirmation of human transthyretin transcription activators; SHSY5Y TTR promoter Gaussia luciferase, luminescence; 100% = purified Lucia enzyme wells, no cells; 1,100 tested, under 10 active; activation, % at 16.7 µM; shares compounds with TTR transcr act;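 active = mean activation above a set limit taken from the earlier primary screen, cut at about 11% in these data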
# Hits are given with their value; - = inactive.
SMILES,TTR transcr act,others
O=C(CCN1CCOCC1)c1ccccc1,-,
CCOC(=O)C1(Cc2ccc(OC)cc2)CCN(C(=O)c2cncs2)CC1,9.7,HuH7 TTR inh=-;TTR act confirm=-
O=C(CCl)NNC(=O)c1c(O)c2ccccc2[nH]c1=O,-,
Cc1cccc(C(=O)NCCc2n[nH]c(=S)n2C)c1,-,
CCCCOCCCNC(=O)C[C@@H]1C(=O)N(CCc2ccc(Cl)cc2)C2=CCCCC[C@]21C(=O)OC,-,
CCc1ccc(S(=O)(=O)n2c(C)nc3ccccc32)cc1,-,
O=C(c1cccs1)n1ccc2ccc(-c3ccc4ccn(C(=O)c5cccs5)c4c3)cc21,-,
Cc1cccc(C(=O)NNC(=O)c2ccccc2C)c1,-,
Cc1cc(NC(=O)CSCC(=O)N(C)Cc2ccc(F)cc2)no1,12.9,HuH7 TTR inh=-;TTR act confirm=-
O=C(Nc1cccc(C(=O)Nc2ccc(Br)cc2)c1)c1ccccc1,-,
COC(C(=O)Nc1ccccc1F)c1ccccc1 (stereo not drawn),15,HuH7 TTR inh=-;TTR act confirm=-
Cc1ccccc1CN1CCCCC(NC(=O)c2ccc3ccccc3c2)C1=O (stereo not drawn),-,
Cn1cnnc1SCC(=O)Nc1ccc(Oc2ccccc2)cc1,-,
CC(=O)c1ccc(NC(=O)CN2CCC(NC(=O)C3CCCCC3)CC2)cc1,-,
COc1ccc(Cn2cc(COC(=O)NCC(C)C)nn2)cc1,-,
COc1ccc(NC(=O)CC2C(=O)NCCN2C(=O)Nc2ccc(C(F)(F)F)cc2)cc1 (stereo not drawn),-,
O=C1CC(c2ccc3c(c2)OCO3)N=C2N(Cc3ccc4c(c3)OCO4)C/C(=C/c3ccccc3)N12 (stereo not drawn),-,
C=CCn1c(=O)c2c(nc3n2CCCN3CCc2ccccc2)n(C)c1=O,-,
C[C@@H]1CCN(C2CC2)S(=O)(=O)c2ccc(N3CCC[C@@H]3C)cc2O1,-,
C[C@H]1CN([C@@H](C)CO)C(=O)CCCn2cc(nn2)CO[C@@H]1CN(C)S(=O)(=O)c1ccc(Cl)cc1,-,
CCCc1c(C(=O)NNc2ccccc2OC)cnn1-c1ccccc1,12,HuH7 TTR inh=-;TTR act confirm=-
CCOC(=O)C1CCN(C(=O)COc2ccc3c(c2)OCO3)CC1,-,
Cc1ccsc1CNC12CC3CC(CC(C3)C1)C2,9.7,HuH7 TTR inh=-;TTR act confirm=-
O=C(Cn1nc(-c2ccccc2)c2ccccc21)Oc1ccccc1,-,
CCOC(=O)C(=O)Nc1ccccc1C#N,25,HuH7 TTR inh=-;TTR act confirm=-
SMILES,TTR transcr act,others
CCCc1cc(Nc2ccc(C)cc2)n2ncnc2n1,-,
Cc1ccc(CN2CCCCC(NC(=O)c3ccc4ccccc4c3)C2=O)cc1 (stereo not drawn),-,
COc1ccc(OC)c(N(CC(=O)Nc2ccccc2F)S(=O)(=O)c2ccccc2)c1,-,
O=C(C1CC1)n1ccc2ccc(-c3ccc4ccn(Cc5ccccc5)c4c3)cc21,-,
CC(C)C[C@@H](COc1ccccc1)N1CCN(C)CCC1=O,-,
CCOc1ccc(CCNC(=O)C2CCCCC2)cc1OCC,-,
COc1cccc(N2C(=O)C3NN=C(C(=O)CN4C(=O)c5ccccc5C4=O)C3C2=O)c1 (stereo not drawn),18,HuH7 TTR inh=-;TTR act confirm=-
COc1ccc(Cc2nnc(NC(=O)c3cccs3)s2)cc1OC,15,HuH7 TTR inh=-;TTR act confirm=-
O=C(N[C@H]1CC[C@@H]2SC[C@@H](C(=O)O)N2C1=O)OCC1c2ccccc2-c2ccccc21,-,
COc1cccc2c(NCc3ccccc3)nc(-n3c(N)nc4ccccc43)nc12,-,
CC[C@@H]1/C(=C/c2ccccc2)N2C(=O)C[C@@H](c3ccccc3)N=C2N1Cc1ccc(OC)cc1OC,-,
COc1ccc(C(OC(=O)c2ccco2)C(=O)NC(C)(C)C)cc1 (stereo not drawn),25.6,HuH7 TTR inh=-;TTR act confirm=-
CC(C)CNC(=O)OCc1cn(Cc2ccc(F)cc2F)nn1,-,
Cc1ccc(Cn2cc(COC(=O)NCC(C)C)nn2)cc1,-,
c1csc(CNc2ncnc3ccc(-c4ccc5c(c4)OCO5)cc23)n1,-,
CCC(c1nnnn1Cc1ccco1)N(Cc1ccccc1OC)Cc1cc2cc(C)ccc2[nH]c1=O (stereo not drawn),-,
CC(C)c1ccc(NC2CCCN(C(=O)c3cnc4ccccn4c3=O)C2)cc1 (stereo not drawn),-,
CSc1ccc(SC2CN(Cc3ccc(C)cc3)S(=O)(=O)C2)cc1 (stereo not drawn),-,
O=C(NC1CCCCN(Cc2ccc(Cl)cc2)C1=O)c1cccc(C(F)(F)F)c1 (stereo not drawn),-,
COC(=O)[C@]12C[C@H](CC(=O)N3CCN(C(=O)C4CC4)CC3)C(=O)N(Cc3ccc(Cl)cc3Cl)C1=C[C@H](COCc1ccccc1)O[C@@H]2C,-,
Cn1cccc1/C=N/NC(N)=S,-,
O=C(CCl)c1cc2c3c(c1)CC(=O)N3CCC2,11,HuH7 TTR inh=75;TTR act confirm=-
CC12CC3CC(C)(C1)CC(C(=O)NC(=S)N1CCCCC1)(C3)C2,14,HuH7 TTR inh=-;TTR act confirm=-
COC(=O)[C@]12C[C@H](CC(=O)NCCc3ccccc3OC)C(=O)N(Cc3cccc4ccccc34)C1=C[C@H](C1CCCC1)O[C@@H]2C,-,
NC(=O)c1sc2nc3c(c(-c4ccco4)c2c1N)CCC3,-,
SMILES,TTR transcr act,others
COC(=O)[C@@H]1N=C(c2ccc(OC)cc2)O[C@]12C(=O)N(Cc1cn(Cc3ccccc3)nn1)c1cccc(Cl)c12,-,
O=C(COC(=O)c1cccc(F)c1)Nc1cccnc1Cl,-,
COc1ccc(C(=O)CSc2ncnc3nc[nH]c23)cc1,-,
Cc1ccc(CC(=O)OCC(=O)NC2CCCC(C)C2C)cc1C (stereo not drawn),-,
C=CCN(C(=O)[C@@H](C)[C@@H](O)c1ccc2ccccc2c1)c1ccccc1,-,
C/C=C/C=C\C(=O)Nc1cccc(C2=NOC3(C2)C[C@@H](C(N)=O)N(C(=O)/C(C)=C/C)C3)c1 (stereo partly drawn),-,
COc1cccc(NC(=O)C2Cc3ccccc3CN2C(=O)c2ccco2)c1 (stereo not drawn),-,
O=Cc1ccc(OCc2ccc3c(c2)OCO3)cc1,9.8,HuH7 TTR inh=-;TTR act confirm=-
COc1ccc(NC(=O)/C=C/C(=O)O)c(OC)c1,-,
Cc1cc(C)nc(NS(=O)(=O)c2ccc(NC(=O)C3CC(=O)N(c4ccccc4)C3)cc2)n1 (stereo not drawn),-,
CN(C)Cc1cc2ccccc2c2c1COC2,12,HuH7 TTR inh=-;TTR act confirm=-
c1cc2ccn(CC3CC3)c2cc1-c1ccc2ccn(CC3CC3)c2c1,-,
Cc1ccc(S(=O)(=O)C2CCN(c3nc(-c4cccs4)nc4ccccc34)CC2)cc1,-,
CCC[C@H]1[C@@H](NS(=O)(=O)c2ccccc2[N+](=O)[O-])CC[C@@]23CCCN2C(=O)CCC[C@@H]13,-,
CC1=C(C(=O)Nc2ccc(C)cc2)C(c2ccc(N(C)C)cc2)NC(=O)N1 (stereo not drawn),-,
CCOc1ccc(CCNC(=O)c2cc3sccc3n2Cc2cccc(C)c2)cc1OCC,-,
